In PubChem BioAssay AID1030 (National Center for Advancing Translational Sciences (NCATS), 2008):
The campaign covered roughly 220,000 compounds. About 16,000 (7.3%) were called active. Roughly 25% stayed inconclusive and do not appear here. The sample holds actives, similar compounds and a random draw of the others, so the mix is not that of the screen. A number with no mark means an inactive call. Calls come from the whole dose curve; as a rule, active = well fitted inhibition curve with a large enough effect (not every such curve was filed as active); inconclusive = small, poorly fitted or top-dose-only effect, or another doubt; inactive = no such curve, though single readings can be large or run the other way.

biological target: Aldehyde dehydrogenase 1A1 (Homo sapiens) (UniProt P00352); experiment: qHTS Assay for Inhibitors of Aldehyde Dehydrogenase 1 (ALDH1A1); conditions: Purified ALDH1A1, NADH fluorescence, propionaldehyde substrate; series mostly up to 75.3 µM; activity, negative = inhibition: at the top concentration;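 for activity, negative = inhibition: plate controls were no enzyme wells and a reference inhibitor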
Potency is the fitted concentration of half-maximal effect.

Sequence of Aldehyde dehydrogenase 1A1 (Homo sapiens) (P00352 whole entry, looked up): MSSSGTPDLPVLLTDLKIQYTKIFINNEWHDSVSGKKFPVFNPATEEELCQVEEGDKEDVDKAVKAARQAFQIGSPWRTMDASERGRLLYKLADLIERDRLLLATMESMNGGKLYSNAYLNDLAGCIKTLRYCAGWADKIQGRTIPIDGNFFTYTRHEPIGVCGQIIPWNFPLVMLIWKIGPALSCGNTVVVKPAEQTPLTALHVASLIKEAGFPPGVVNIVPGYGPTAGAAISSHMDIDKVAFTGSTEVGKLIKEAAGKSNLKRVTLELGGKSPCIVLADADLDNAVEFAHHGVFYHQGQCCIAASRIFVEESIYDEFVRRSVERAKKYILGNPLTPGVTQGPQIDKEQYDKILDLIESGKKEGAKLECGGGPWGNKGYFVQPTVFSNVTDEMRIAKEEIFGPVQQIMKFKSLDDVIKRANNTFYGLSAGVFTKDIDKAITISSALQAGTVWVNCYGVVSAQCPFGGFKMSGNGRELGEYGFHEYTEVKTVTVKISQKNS

| Compound | activity, negative = inhibition [%] | Potency |
| --- | --- | --- |
| O=C(N/N=C/c1ccc(OCc2ccccc2)cc1)c1ccc(O)cc1 | 12.2 |  |
| Cc1nnnn1/C(=C\c1ccccc1)C(=O)OCC(=O)N1CC2(C)CC1CC(C)(C)C2 (stereo not given) |  | 4.47 µM (active) |
| OCCC1CN(Cc2ccc3nsnc3c2)CCN1C1CCCCC1 (stereo not given) | 11.2 |  |
| Cc1cccc(NC(=O)CN2C(=O)c3ccccc3C2=O)c1C | 11.6 |  |
| COc1ccc(CCNC(=O)c2cc(-c3ccc4c(c3)OCO4)on2)cc1OC | 8.9 |  |
| O=C(NCCCN1CCN(Cc2ccccc2)CC1)C1CCN(S(=O)(=O)N2CCCC2)CC1 | -7.82 |  |
| O=C(CN1CCCCCC1)NCCN1C(=O)S/C(=C\c2ccccc2Cl)C1=O | -7.16 |  |
| O=C(NCCCn1ccnc1)C(=O)c1cn(CC(=O)N2CCCCCC2)c2ccccc12 |  | 14.1 µM (active) |
| COc1cc2c(cc1/C=C1/NC(=O)N(c3ccccc3)C1=O)OCO2 |  | 3.98 µM (active) |
| COc1ccc(S(=O)(=O)Nc2ccc(S(=O)(=O)N3CCCCC3)cc2)cc1OC |  | 0.562 µM (active) |
| CN1CCC(=NNC(=O)CN(c2cccc(Cl)c2)S(C)(=O)=O)CC1 | 10.8 |  |
| O=C(/C=C/c1ccc(OCc2c(F)cccc2Cl)cc1)N1CCOCC1 | -4.08 |  |
| CCN(CC)C(=O)C(=O)Nc1cccc(Br)c1 | -4.49 |  |
| O=[N+]([O-])c1ccc2c(c1)C(N1CCOCC1)/C(=C/C1(O)CCCCC1)O2 (stereo not given) |  | 10 µM (active) |
| O=C1/C(=C\c2ccsc2)NC(=S)N1c1ccccc1 |  | 28.2 µM (active) |
| COc1ccc(OC)c(C(=O)c2coc3ccc(O)c(CN4CCOCC4)c23)c1 | -9.73 |  |
| COc1ccc(CNC(=O)C2CCN(S(C)(=O)=O)CC2)cc1 | 0.686 |  |
| C/C(CC1CC(C)(C)OC1=O)=N/Nc1nc(-c2ccccc2)cs1 (stereo not given) |  | 7.94 µM (active) |
| O=S(=O)(Cc1noc(-c2ccc(OC(F)(F)F)cc2)n1)c1ccc(F)cc1 | -7.22 |  |
| COC(=O)[C@@H](NC(=O)NCc1cccc(OC)c1)C(C)C |  | 10 µM (active) |
| C/C(=N\NC(=O)OC(C)(C)C)c1ccc[nH]1 | 5.62 |  |
| CC(C)N1CCC(N2CCN(Cc3cccnc3)CC2CCO)CC1 (stereo not given) | 1.27 |  |
| O=C(CSc1ccc2nnc(-c3ccccc3)n2n1)N1CCCc2ccccc21 | -10.2 |  |
| CC(NC(=O)c1ccc(N2CCNCC2)c([N+](=O)[O-])c1)C12CC3CC(CC(C3)C1)C2 (stereo not given) | -5.25 |  |

| Compound | activity, negative = inhibition [%] | Potency |
| --- | --- | --- |
| C=CCO/N=C/C1=C(O)C(C(=O)OC)C(C)(C)CC1=O (stereo not given) | 1.49 |  |
| COc1ccc(N2CCN(C(C)=C3C(=O)c4ccccc4C3=O)CC2)cc1 | 2.48 |  |
| N#Cc1c(-c2ccc(Cl)cc2)c2c([nH]c1=S)CCCC2 | 18.4 |  |
| Cc1nn(CC(=O)Nc2ccc3c(c2)OCO3)c(C)c1[N+](=O)[O-] | 6.69 |  |
| Cc1ccc(-c2noc(CSc3nnc(-c4cccs4)n3C)n2)cc1 | -10.9 |  |
| CC(C)N(C)C(=O)CCc1nnc(CCc2c[nH]c3ccccc23)o1 | 4.17 |  |
| COc1cccc(Oc2ccc(N)cc2)c1 | -8.54 |  |
| CCOc1ccc(-c2nnn(CC(=O)N3CCN(c4ccc(OC)cc4)CC3)n2)cc1OCC | 2.88 |  |
| CC1(C)CC(=O)C=C(N2CCOCC2)C1 | -1.31 |  |
| Nc1ccc(S(=O)(=O)Nc2nccc(/C=C/c3ccc(Br)s3)n2)cc1 | -11.9 |  |
| O=C(CN1C(=O)/C(=C\c2ccc(C(F)(F)F)cc2)Sc2ccccc21)NCc1ccco1 | -6.97 |  |
| Nc1nc(SCc2ccccc2Cl)n[nH]1 | 0.779 |  |
| COc1ccnc(Oc2ccccc2)c1-c1ncn[nH]1 | -0.551 |  |
| CCn1cc(C(=O)NCCCN2CCCCCC2)c(=O)c2cc(S(=O)(=O)N3CCc4ccccc4C3)ccc21 |  | 7.94 µM (active) |
| CCCCN1C(=O)/C(=C(/C#N)C(N)=O)c2ccccc21 |  | 7.08 µM (active) |
| COc1ccc(C)cc1NC(=O)CSc1nnc(CC(=O)Nc2ccccc2F)n1C | -8.98 |  |
| O=C(/C=C/c1c(Cl)cccc1Cl)NCc1ccccc1 | 5.21 |  |
| CCOc1ccc(C(=O)Nc2cccc(-c3ccc4nncn4n3)c2)cc1 | 6.9 |  |
| COc1ccc(-n2c(C)nn(CC3CC3)c2=O)cc1 | -1.71 |  |
| CCN1CCC2(CCN(Cc3cn[nH]c3-c3ccc(OC)c(F)c3)C2)C1 (stereo not given) | -5.12 |  |
| Cc1c(Br)c([N+](=O)[O-])nn1CC(=O)N1CCN(Cc2ccccc2)CC1 | -11.6 |  |
| O=C(NCC1COc2ccccc2O1)C1(c2ccccc2)CCCC1 (stereo not given) | -5.04 |  |
| COc1ccc(C(c2nnnn2Cc2cccs2)N2CCN(c3ccccc3)CC2)cc1OC (stereo not given) |  | 2 µM (active) |
| COc1ccc(CCNC(=O)COC(=O)/C=C/c2cccs2)cc1OC | 4.49 |  |

| Compound | activity, negative = inhibition [%] | Potency |
| --- | --- | --- |
| Cc1ccc(-c2n[nH]c(=S)n2/N=C/c2cc3c(cc2[N+](=O)[O-])OCO3)cc1 | -17.2 |  |
| O=C(NCc1cccnc1)c1cccc(-c2cc3ccccc3oc2=O)c1 | -7.95 |  |
| CCC(=O)c1ccc(OCC(O)CN2CC(C)OC(C)C2)cc1 (stereo not given) | -13.7 |  |
| Cc1cc(NC(=O)CSc2nc3cc(Cl)ccc3c(=O)n2Cc2ccco2)no1 | -5 |  |
| CCCNS(=O)(=O)c1ccc2c(c1)CCCN2C(C)=O |  | 22.4 µM (active) |
| CCOC(=O)c1cnc(SCc2nc(N)nc(Nc3ccc(OC)cc3)n2)nc1N | 8.96 |  |
| CCN(CC)S(=O)(=O)c1ccc(OC(C)C)c(N)c1 | -3.6 |  |
| O=[N+]([O-])c1cccc(/C([O-])=C(/C(=S)Nc2ccccc2F)[n+]2ccccc2)c1 |  | 22.4 µM (active) |
| O=C(/C=C/c1ccc(Cl)c([N+](=O)[O-])c1)c1cccnc1 | -4.75 |  |
| O=C(COC(=O)c1ccccc1F)Nc1cc(S(=O)(=O)N2CCOCC2)ccc1N1CCCC1 | -11.1 |  |
| O=P(O)(O)C(O)c1ccc2ccccc2c1 (stereo not given) | 3.77 |  |
| Cc1ccc(NS(=O)(=O)c2cccs2)cc1S(=O)(=O)N1CCCCCC1 | -8.54 |  |
| Cc1ccc(/C=N/NC(=O)CNC(=O)COc2ccccc2)o1 | -8.24 |  |
| CCCn1nc(C(=O)N2CCCc3ccccc32)c2ccccc2c1=O | 0.156 |  |
| NC(=O)c1ccc(CN2CCC(Cc3ccccc3)CC2)cc1 | 6.52 |  |
| O=C(C1CCN(C2CCN(Cc3ccc4cc(F)ccc4n3)CC2)CC1)N1CCCC1 | -6.91 |  |
| CC(=O)c1cccc(NC(=O)[C@@H](NC(N)=O)C(C)C)c1 | 2.32 |  |
| COc1ccc(NC(=O)COc2ccc(C(=O)OCC(=O)N(C)C3CCS(=O)(=O)C3)cc2OC)cc1 (stereo not given) | -5.23 |  |
| CC1(C)C(=O)Nc2ccccc2N1C(=O)COC(=O)Cn1cnc2ccccc2c1=O | -2.55 |  |
| CN(C(=O)COc1ncnc2c1cnn2-c1ccccc1)C1CCCCC1 | -9.75 |  |
| COc1ccc(N2CCN(C(=O)CSc3nc4cc(OC)c(OC)cc4cc3C#N)CC2)cc1 |  | 14.1 µM (active) |
| O=C(CSc1nnc(-c2ccco2)n1Cc1ccccc1)NC(=O)NCc1ccco1 |  | 15.8 µM (active) |
